The values below come from PubChem BioAssay (NCATS).

The structures appear in SMILES notation. Records with an inconclusive call do not appear. A number with no mark means an inactive call. Activity calls are given as the source filed them. Calls come from the whole dose curve; as a rule, active = well fitted inhibition curve with a large enough effect in the signal ratio, with a control signal flat (not every such curve was filed as active); inconclusive = small, poorly fitted or top-dose-only effect, or effect the other way, or a change in a side signal; inactive = flat fitted curve, though single readings scatter; the % refers to the signal ratio.

This assay deals with Peroxisome proliferator-activated receptor gamma (Homo sapiens) (UniProt P37231). Kind of assay: qHTS assay for small molecule antagonists of peroxisome proliferator-activated receptor gamma signaling (AID 588537).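 For activity, negative = inhibition: reporter cells co-stimulated with 50 nM rosiglitazone agonist during compound treatment.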 As to conditions: HEK293 PPARg-UAS-bla, beta-lactamase ratio, antagonist mode; series mostly up to 76.8 µM; activity, negative = inhibition: at the top concentration. An excerpt: NIH Chemical Genomics Center [NCGC]
Peroxisome proliferator-activated receptor gamma (Homo sapiens), sequence (P37231 whole entry, looked up): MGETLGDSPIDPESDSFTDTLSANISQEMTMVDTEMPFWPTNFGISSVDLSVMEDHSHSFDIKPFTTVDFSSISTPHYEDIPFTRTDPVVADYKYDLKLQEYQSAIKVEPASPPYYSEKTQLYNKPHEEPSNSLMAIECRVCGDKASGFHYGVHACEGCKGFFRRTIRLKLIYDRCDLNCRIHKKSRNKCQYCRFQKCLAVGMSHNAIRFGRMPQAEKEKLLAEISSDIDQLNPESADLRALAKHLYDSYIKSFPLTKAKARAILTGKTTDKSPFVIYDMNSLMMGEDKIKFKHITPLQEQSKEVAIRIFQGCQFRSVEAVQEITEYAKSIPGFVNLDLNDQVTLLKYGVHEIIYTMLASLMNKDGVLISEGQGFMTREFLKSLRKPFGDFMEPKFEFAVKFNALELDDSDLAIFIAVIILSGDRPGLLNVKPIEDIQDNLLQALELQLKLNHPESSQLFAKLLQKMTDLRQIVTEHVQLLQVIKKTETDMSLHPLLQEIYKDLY
U.S. Environmental Protection Agency [EPA]
National Institutes of Environmental Health Sciences [NIEHS]
National Toxicology Program [NTP]
The Peroxisome proliferator-activated receptors (PPARs) are lipid-activated transcription factors of the nuclear receptor superfamily with three distinct subtypes namely PPAR alpha, PPAR delta (also called PPAR beta) and PPAR gamma. All these subtypes heterodimerizes with Retinoid X receptor (RXR) and these heterodimers regulate transcription of various genes. PPAR-gamma (glitazone receptor) ligands have been used in the treatment of type 2 diabetes and dyslipidaemia. It is involved in the regulation of glucose and lipid metabolism. PPAR-gamma activates certain genes like Paraoxonase 1 which is responsible for hydrolyzing organophosphates. PPAR-gamma ligands may also be therapeutically important in the treatment of coronary artery disease, obesity and cancer and atherosclerosis.
NCGC Assay Protocol Summary
Using a beta-lactamase reporter-gene under control of Peroxisome Proliferator-Activated-gamma (PPAR-gamma) response element, a cell-based assay [GeneBLAzer PPAR-gamma-UAS-bla assay developed by Invitrogen] was used to measure PPAR-gamma ligands signaling. GeneBLAzer PPAR-gamma-UAS-bla-HEK293 cells were used with assay medium containing 1% charcoal/dextran treated FBS. The assay was performed in clear bottom black Greiner 1536-well plates. Library compounds were measured for their ability to inhibit the reporter gene activity. Compounds were screened in a titration series in 1536-well format. The fluorescence intensity (405 nm excitation, 460/530 nm emission) was measured using an EnVision plate reader. Data was normalized relative to Rosiglitazone control (50 nM, 100%), and DMSO only wells (basal, 0%). Concentration-response titration points for each compound were fitted to the Hill equation yielding concentrations of half-maximal inhibition (IC50) and maximal response (efficacy) values.
qHTS protocol for PPAR-gamma beta-lactamase assay in antagonist mode
[Step] [Parameter] [Value] [Description]
1. Reagent; 5 uL; 3000 cells/well
2. Incubation; 37 C for 6-6.5 hrs
4. Controls (GW9662, PPAR-gamma antagonist); 23 nL,
5. Agonist (Stimulator); 1uL; Rosiglitazone at 50 nM (final) concentration
6. Incubation; 37 C for 16 hrs
7. Detection reagent; 1 uL of CCF4-dye
8. Incubation; RT for 2 hrs
9. Detection; Fluorescence; Envision plate reader
`NCCNc1cccc2ccccc12`: the Potency is 39.8 µM (active).

On to `COc1ccc(C(=O)c2ccccc2)c(O)c1`, for which the “activity, negative = inhibition” value is 0.693%.

With `CCCCCCCCOc1ccc(C(=O)c2ccccc2)c(O)c1`, the “activity, negative = inhibition” value was 9.04%.

Consider `O=C(O)c1ccc(S(=O)(=O)N(Cl)Cl)cc1`, for which the “activity, negative = inhibition” value is 5.71%.

Consider `CCCCCCCCCCCCCCCCO`, for which the “activity, negative = inhibition” value is -2.62%.

Consider `CCCN(CCC)S(=O)(=O)c1ccc(C(=O)O)cc1`, for which the Potency entry is “inactive”.

As to `CCCCCCCCCCCCCC(=O)OC(C)C`, the “activity, negative = inhibition” value was -0.592%.

On to `CCCCOC(=O)CC(CC(=O)OCCCC)(OC(C)=O)C(=O)OCCCC`, for which the “activity, negative = inhibition” value is -1.98%.

For the compound `CN(C)C(=O)Nc1ccc(Cl)c(Cl)c1`, the “activity, negative = inhibition” value is -8.63%.

For `CC(C)(C)CC(C)(C)c1ccc(O)c(-n2nc3ccccc3n2)c1`, the “activity, negative = inhibition” value was -17.2%.

With `C=C[C@@]1(C)CC(=O)[C@]2(O)[C@@]3(C)[C@@H](O)CCC(C)(C)[C@@H]3[C@H](O)[C@H](OC(C)=O)[C@@]2(C)O1`, the “activity, negative = inhibition” value was 5.5%.

Turning to `CCOc1ccc(NC(C)=O)cc1`, the “activity, negative = inhibition” value was -2.76%.

In the case of `CC1(C)OC[C@@H]2O[C@@]3(C(=O)O)OC(C)(C)O[C@H]3[C@@H]2O1`, the “activity, negative = inhibition” value is 3.05%.

Take `CCCCC(CC)COC(=O)c1ccc(N(C)C)cc1` (stereo unspecified): the Potency result is “inactive”.

For the compound `C/C=C/c1ccc(O)c(OC)c1`, the Potency result is “inactive”.

For the compound `CCOc1ccccc1C(N)=O`, the “activity, negative = inhibition” value is -8.01%.
